The list is not random: actives were taken first. Their share in the collection is about 7.6%.
Tau filament bind = binds recombinant human tau filaments. P10636. recombinant tau filaments, thioflavin S fluorescence, 15 h; filaments grown with octadecylsulfate alongside compound. Potency, µM (titrated, usually from 57.1 µM). hit rate 2% among 71,000;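 also: actives lower thioflavin S fluorescence by blocking filaments or displacing dye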
Target sequence (P10636 whole entry, looked up): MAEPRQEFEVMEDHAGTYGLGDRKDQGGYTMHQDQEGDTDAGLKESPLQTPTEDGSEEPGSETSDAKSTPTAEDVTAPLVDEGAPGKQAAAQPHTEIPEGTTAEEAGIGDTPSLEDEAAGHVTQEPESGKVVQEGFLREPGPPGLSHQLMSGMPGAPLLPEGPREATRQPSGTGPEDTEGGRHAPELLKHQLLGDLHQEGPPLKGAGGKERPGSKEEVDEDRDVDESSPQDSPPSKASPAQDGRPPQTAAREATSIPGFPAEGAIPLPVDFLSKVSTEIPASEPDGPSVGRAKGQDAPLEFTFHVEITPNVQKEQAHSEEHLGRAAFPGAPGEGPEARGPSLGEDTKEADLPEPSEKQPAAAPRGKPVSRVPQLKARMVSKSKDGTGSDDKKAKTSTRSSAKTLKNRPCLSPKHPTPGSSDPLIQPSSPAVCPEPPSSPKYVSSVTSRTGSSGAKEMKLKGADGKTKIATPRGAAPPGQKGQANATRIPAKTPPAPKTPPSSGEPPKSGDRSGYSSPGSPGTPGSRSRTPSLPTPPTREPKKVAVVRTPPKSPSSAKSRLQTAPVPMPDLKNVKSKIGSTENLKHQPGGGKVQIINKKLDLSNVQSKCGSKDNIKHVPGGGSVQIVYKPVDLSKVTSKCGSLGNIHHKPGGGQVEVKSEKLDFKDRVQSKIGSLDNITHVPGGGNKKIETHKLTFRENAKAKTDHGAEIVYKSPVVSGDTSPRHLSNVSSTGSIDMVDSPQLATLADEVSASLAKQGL
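Thioflavine S fluorescence (ex 450, em 510 nm) reports filaments formed from 1 uM human tau plus 30 uM ODS over 15 h at 37 C (10 mM HEPES pH 7.4, 100 mM NaCl, 5 mM DTT); compounds displacing dye or blocking filaments lower signal.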
ERK AVP inh = vasopressin-driven ERK pathway inhibition; HEK293-V1b, vasopressin-stimulated pERK AlphaScreen; Potency, µM (doses to about 57.5 µM), actives largely listed as inhibitors; hit rate 0.99% among 72,000; also: nearly all actives have a fitted effect of over 55% in size
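HEK293 cells stably expressing V1b receptor, seeded overnight in 1% FBS, were treated with compounds for 30 min at 37C, then stimulated 5 min with 25 nM vasopressin; phospho-ERK read by AlphaScreen SureFire after lysis.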
HEK293 cAMP ctrl = raises cAMP in parental HEK293 cells, TSHR agonist counter-screen; parental HEK293 CNG cAMP sensor, membrane potential fluorescence; Potency, µM (highest dose often 57.1 µM), hits mostly activators; hit rate 2.5% among 73,000; also: nearly all actives have a fitted effect of over 55% in size
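Counterscreen for endogenous-receptor signalling: CNG-channel HEK 293 cells report cAMP rise by membrane depolarization. After 60 min dye equilibration with 100 uM RO 20-1724, compounds incubated 30 min before bottom-read fluorescence at 590 nm.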
CRE Fsk mod = CRE-bla signaling modulation under forskolin stimulation; CHO CRE-bla reporter (cAMP response element driving beta-lactamase), forskolin EC10, beta-lactamase ratio; Potency, µM (top dose mostly 38.2 µM), hits mostly activators; hit rate 2.5% among 71,000; active = well fitted activation curve with a large enough effect in the signal ratio, with a control signal flat, not every such curve was filed as active; inconclusive = small, poorly fitted or top-dose-only effect, or effect the other way, or a change in a side signal; the % refers to the signal ratio
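qHTS titration format; CRE-bla CHO reporter; stimulus EC10 NKH 477, a water-soluble forskolin. Read: CCF4 460/530 nm ratio. Potency expressed as AC50 for activators or inhibitors.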
TSHR ag = agonists of human thyroid stimulating hormone receptor. HEK293-CNG-TSHR cells (CNG channel as cAMP sensor), membrane potential dye, cAMP. Potency, µM (highest dose often 57.1 µM), actives largely listed as activators. hit rate 0.48% among 73,000. AID 926; active = well fitted activation curve with a large enough effect in the main read-out, with a control signal flat, not every such curve was filed as active; inconclusive = small, poorly fitted or top-dose-only effect, or a change in a side signal; inactive = no such curve, though single readings can be large or run the other way; reference of the percent scale not stated here;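 also: the control signal comes from parental cells without the receptor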
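HEK 293 cells stably expressing TSHR and a modified CNG channel, with CNG-only parental cells as counterscreen, were preloaded 60 min at room temperature with membrane potential dye containing 100 uM RO 20-1724. Compound exposure was 30 min, and depolarization was read as fluorescence at 590 nm.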
Each line names hits and unclear results; the compound was inactive in the other large screens; ! = a repeat was not active. Unless noted, calls follow the shape of the dose curve; as a rule, active = well fitted curve in the direction sought with a large enough effect; inconclusive = small, poorly fitted or top-dose-only effect, or another doubt; inactive = no such curve, though single readings can be large; an effect the other way counts as inactive or inconclusive.

CCn1nc(C(=O)OCC(=O)c2c[nH]c3ccccc23)c2ccccc2c1=O	ERK AVP inh inconclusive, CRE Fsk mod 4µM
OCC1OC(c2ccccc2)C=CC1Oc1cc(Cl)cc(Cl)c1 (stereo not given)	none (no result: Tau filament bind, CRE Fsk mod)
CCOC(=O)c1cnc(-n2nc(C)cc2C)nc1NCCc1ccccc1	ERK AVP inh inconclusive, HEK293 cAMP ctrl 25.1µM, CRE Fsk mod inconclusive, TSHR ag inconclusive
CC(=O)[C@H]([C@@H](c1ccccc1)N1CCOCC1)N1CCOCC1	none
C=CCSc1nc2c(c(=O)[nH]c(=O)n2C)n1C(C)C	CRE Fsk mod 10µM
O=C(NC1CCCC1)c1cc(-c2cccs2)on1	CRE Fsk mod inconclusive
CCCn1c(=N)c(C(=O)NCC2CCCO2)cc2c(=O)n3cccc(C)c3nc21 (stereo not given)	CRE Fsk mod 13µM (no result: TSHR ag)
CCN1C(=O)[C@H]2[C@H]3[C@H](O)[C@H](O)C/C(=N/OC[C@@H](O)[C@H]4O[C@H]5OC(C)(C)O[C@H]5[C@@H]4O)[C@@H]3CC[C@@H]2C1=O	none (no result: Tau filament bind, CRE Fsk mod)
CCCC(c1nnnn1CCc1ccccc1)N1CCN(C2CCCC2)CC1 (stereo not given)	HEK293 cAMP ctrl 15.8µM, TSHR ag inconclusive
Cn1c(SCC(=O)c2cc3ccccc3o2)nnc1-c1ccccc1	none (no result: ERK AVP inh)
N=c1c(C(=O)NCc2ccc(F)cc2)cc2c(=O)n3ccccc3nc2n1CC1CCCO1 (stereo not given)	Tau filament bind 3.2µM, CRE Fsk mod 2µM, TSHR ag inconclusive
CNC1CC(N)[C@H](O)[C@@H](O[C@@H]2OC(CO)C3OC4(OC(C(N)CO)C(O)C(O)C4O)O[C@@H]3[C@H]2O)C1O (stereo not given in full)	none (no result: Tau filament bind, HEK293 cAMP ctrl, CRE Fsk mod, TSHR ag)
C[C@@H](C(=O)Nc1ccc2ccccc2c1)[C@@H]1C[C@@]1(C)[C@@H](NC(=O)c1cnccn1)c1ccccc1	HEK293 cAMP ctrl inconclusive, CRE Fsk mod inconclusive, TSHR ag inconclusive
NCCC[C@@H](CC(=O)N[C@@H]1CCNC[C@H]1C(=O)N[C@H](CC(=O)N[C@@H](CCC(=O)O)CC(=O)O)Cc1ccccc1)NC(=O)C[C@H](Cc1ccccc1)NC(=O)[C@@H]1CCCC[C@H]1N	none (no result: ERK AVP inh)
CCN(CCCn1c(SCC#N)nc2ccccc2c1=O)c1ccccc1	HEK293 cAMP ctrl inconclusive, CRE Fsk mod 2.5µM, TSHR ag inconclusive
CCCCNCC	HEK293 cAMP ctrl inconclusive, TSHR ag inconclusive
Cc1nn(-c2ccccc2)c2nc(N)c(C#N)c(-c3ccc(F)cc3)c12	HEK293 cAMP ctrl inconclusive, CRE Fsk mod 2µM, TSHR ag inconclusive
C=C(C)Cn1c(SCC#N)nc2ccccc2c1=O	HEK293 cAMP ctrl inconclusive, CRE Fsk mod 10µM, TSHR ag inconclusive
Cc1ccc(CNC(=O)C2CNc3cc(C)ccc3O2)cc1 (stereo not given)	none
COC(=O)[C@@]1(Cc2ccccc2)[C@H]2c3cc(C(=O)N(C)C)n(Cc4ccc(S(C)(=O)=O)cc4)c3C[C@H]2CN1C(=O)c1ccccc1	HEK293 cAMP ctrl 15.8µM, CRE Fsk mod inconclusive, TSHR ag inconclusive
COC(=O)c1ccccc1NC(=O)c1sc(N)nc1C	ERK AVP inh inconclusive, CRE Fsk mod 16µM
Cc1cc(C)c(-c2cc([C@H](C)O/N=C3/[C@H]4OC4[C@@H](O)[C@H]4[C@H]3CCn3c(=O)n(-c5ccccc5)c(=O)n34)on2)c(C)c1 (stereo not given in full)	none (no result: Tau filament bind, CRE Fsk mod)
CC(=O)C(Sc1nn(C)c(=S)s1)C(=O)Nc1ccccc1 (stereo not given)	HEK293 cAMP ctrl 20µM, TSHR ag inconclusive
C=C[C@@H]1CN2CC[C@@H]1C[C@H]2[C@H](O)c1ccnc2ccc(OC)cc12	Tau filament bind inconclusive (no result: ERK AVP inh, HEK293 cAMP ctrl, TSHR ag)
CCOCCCn1c(=N)c(C(=O)Nc2cc(C)on2)cc2c(=O)n3ccccc3nc21	CRE Fsk mod inconclusive
O=C(Nc1cccc(F)c1)N1CCCC2(CCN(C(=O)c3cccc(F)c3)CC2)C1	HEK293 cAMP ctrl inconclusive, TSHR ag inconclusive
CCOC(=O)Cc1nnc(NC(=O)c2ccccc2OCC)s1	HEK293 cAMP ctrl inconclusive, CRE Fsk mod 13µM, TSHR ag inconclusive
CCC(O)CNc1nc(SC)nc2sc3c(c12)CCN(C)C3 (stereo not given)	CRE Fsk mod inconclusive
O=C1CCC[C@H]1C(=O)Nc1ccc2ccccc2c1	none
COC(=O)[C@H](Cc1ccccc1)NC(=O)C/C=C\[C@@H](C)[C@@H](CO)OC	none (no result: Tau filament bind, CRE Fsk mod)
O=c1[nH]ncc2c3ccccc3n(Cc3ccc(F)cc3)c12	TSHR ag 16µM (no result: Tau filament bind, ERK AVP inh, CRE Fsk mod)
COc1cccc(Cn2c(N)c(C#N)c3nc4ccccc4nc32)c1OC	ERK AVP inh inconclusive, CRE Fsk mod 5.01µM
COC(=O)[C@@]1(Cc2ccccc2)[C@H]2c3cc(C(=O)N(C)C)n(Cc4ccccc4)c3C[C@H]2CN1C(=O)c1ccccc1	HEK293 cAMP ctrl 2.51µM, TSHR ag inconclusive
O=c1c(-c2cc(F)cc(F)c2)nc2cnc(N3CCOCC3)nc2n1C1CC1	CRE Fsk mod 1µM
COC(=O)[C@@]1(Cc2ccc(OC)cc2)[C@H]2c3cc(C(=O)N(C)C)n(Cc4ccc(C(F)(F)F)nc4)c3C[C@H]2CN1C(=O)c1ccccc1	HEK293 cAMP ctrl 6.31µM, TSHR ag inconclusive
CCCOc1ccc(C(=O)C(c2ccccc2)N2CCOCC2)cc1 (stereo not given)	HEK293 cAMP ctrl 25.1µM, TSHR ag inconclusive
Cc1cc(/C=N/n2cnnc2)c(C)n1-c1ccc(Cl)cc1Cl	HEK293 cAMP ctrl 3.2µM, CRE Fsk mod inconclusive, TSHR ag inconclusive
COc1cc(-c2nnc(-c3cccnc3)o2)cc(OC)c1OC	ERK AVP inh inconclusive, CRE Fsk mod inconclusive
CCc1nnc(NC(=O)c2ccc(OC)cc2OC)s1	HEK293 cAMP ctrl 25µM, CRE Fsk mod inconclusive, TSHR ag inconclusive
O=S(=O)(NC1CCCCC1)c1cccc(-c2nnc(-c3ccccc3)o2)c1	ERK AVP inh inconclusive, HEK293 cAMP ctrl 20µM, TSHR ag inconclusive
C[C@@H](CN1CCC(Cc2ccccc2)CC1)[C@H](O)c1ccc(O)cc1	ERK AVP inh inconclusive
COC(=O)C(C#N)c1nc2ccccc2nc1N1CCN(Cc2ccc3c(c2)OCO3)CC1 (stereo not given)	Tau filament bind 12.6µM
Cc1ccc(-c2cc(-c3ccccc3Cl)c(C#N)c(N)n2)o1	Tau filament bind 13µM, CRE Fsk mod inconclusive
Cn1c(=O)c2cc(S(=O)(=O)Nc3ccc4c(c3)OCO4)ccc2n(C)c1=O	CRE Fsk mod inconclusive
O=c1c(-c2cc(F)cc(F)c2)nc2cnc(N3CCNCC3)nc2n1C1CC1	CRE Fsk mod inconclusive
COc1cc(O)ccc1C(C)=O	none (no result: Tau filament bind, HEK293 cAMP ctrl, CRE Fsk mod, TSHR ag)
COc1ccccc1-n1c(=O)oc2ccc(Cl)cc2c1=O	ERK AVP inh 20µM
C[C@@H](C(=O)Nc1ccc2ccccc2c1)[C@H]1C[C@]1(C)[C@H](NC(=O)c1cnccn1)c1ccccc1	HEK293 cAMP ctrl 16µM, TSHR ag inconclusive
CCCCCC(C)N (stereo not given)	none (no result: Tau filament bind, HEK293 cAMP ctrl, CRE Fsk mod, TSHR ag)
COc1cc(=O)n(C)c2c(OC[C@@H](O)C(C)(C)O)cccc12	HEK293 cAMP ctrl inconclusive, CRE Fsk mod 25µM!, TSHR ag inconclusive
COc1ccccc1CN1C(=O)[C@@H]2C(CC(N)=O)NC3(C(=O)Nc4c3ccc(Cl)c4C)[C@@H]2C1=O (stereo not given in full)	CRE Fsk mod inconclusive
N#CC1=C(SCC(=O)c2cc3ccccc3oc2=O)NC(=O)C(C#N)C12CCCC2 (stereo not given)	ERK AVP inh 25µM
COc1ccc(-c2nnc3sc(C(C)N4C(=O)c5ccccc5C4=O)nn23)cc1 (stereo not given)	CRE Fsk mod 10µM
OC12CCCCC1C(c1ccc3c(c1)OCO3)N(Cc1ccc(F)cc1)CC2 (stereo not given)	Tau filament bind inconclusive, HEK293 cAMP ctrl inconclusive, TSHR ag inconclusive
